Hits are enriched below; roughly 1.1% of the tested compounds scored in any of these assays.
BAP1 block: inhibitors of human BAP1 deubiquitinase; calls only at 20 µM; actives 0.48% (n = 72,000); Q92560; recombinant BAP1, Ub-AMC hydrolysis fluorescence kinetic; stronger effect = lower value;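 active = activity remaining at or below 50% of control, provided the compound also passes the data quality filters; inactive = the rest, including low values that fail the filters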;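 also: 100% = DMSO wells rate and 0% = substrate alone blank rate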
E coli RNAP: blocks E. coli RNA polymerase transcription. P0A8V2. fluorescence transcription assay. inhibition, %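 (tested at 10 µM)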. actives 0.2% (n = 62,000). AID 559; in the data active = inhibition above about 20%;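 also: 0% = enzyme without compound and 100% = no enzyme blank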
C1s inh: human complement C1s inhibition; purified C1s, fluorogenic AMC substrate, pooled mixtures; mean inhibition % of two 10-compound mixtures (stronger effect = higher value), % at 5 µM (by protocol); actives 0.16% (n = 62,000); AID 538;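 active = inhibition above 20% in each of the two 10-compound mixture wells holding the compound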;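 also: 0% = enzyme wells lacking compound mixture and 100% = no-enzyme blank wells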
Target sequence (P09871 16-437 limits assumed): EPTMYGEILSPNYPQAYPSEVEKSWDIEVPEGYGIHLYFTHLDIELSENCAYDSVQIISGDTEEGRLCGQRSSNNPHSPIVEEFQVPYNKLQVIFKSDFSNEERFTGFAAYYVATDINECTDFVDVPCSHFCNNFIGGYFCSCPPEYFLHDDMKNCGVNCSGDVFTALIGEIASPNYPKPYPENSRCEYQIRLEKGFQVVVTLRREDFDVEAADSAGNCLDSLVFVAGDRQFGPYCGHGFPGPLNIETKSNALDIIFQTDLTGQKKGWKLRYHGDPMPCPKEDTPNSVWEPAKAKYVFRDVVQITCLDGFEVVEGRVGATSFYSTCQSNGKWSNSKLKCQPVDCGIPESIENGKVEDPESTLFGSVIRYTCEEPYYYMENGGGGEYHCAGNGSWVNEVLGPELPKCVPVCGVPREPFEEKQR
Target sequence (P09871 438-688 limits assumed): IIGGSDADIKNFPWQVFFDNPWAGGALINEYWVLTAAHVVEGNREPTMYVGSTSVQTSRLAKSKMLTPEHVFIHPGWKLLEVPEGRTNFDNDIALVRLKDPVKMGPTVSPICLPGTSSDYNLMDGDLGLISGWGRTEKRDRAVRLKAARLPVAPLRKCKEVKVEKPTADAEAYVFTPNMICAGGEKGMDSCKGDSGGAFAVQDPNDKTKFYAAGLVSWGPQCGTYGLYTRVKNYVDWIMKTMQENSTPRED
FXIa mix inh: factor XIa (human) inhibition, mixture screen | inhibition, % at 5 µM | AID 680 | purified FXIa, fluorogenic substrate, pooled mixtures | actives 0.19% (n = 62,000);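 also: each value is inhibition by a whole ten-compound pool holding the compound; 0% = enzyme with no mixture and 100% = wells lacking enzyme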
CatG inh: inhibitors of human cathepsin G; AID 581; P08311; actives 0.2% (n = 62,000); purified enzyme, AMC-tetrapeptide fluorescence, pooled mixtures; inhibition, % at 5 µM (by protocol);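 active = inhibition above 20% in each of the two mixture wells holding the compound; inactive = inhibition of 20% or less in either well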;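 also: 0% = enzyme control without mixture and 100% = blank lacking enzyme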
FXIIa mix inh: blocks human factor XIIa in pooled compound mixtures; P00748; inhibition, % at 5 µM; actives 0.2% (n = 62,000); AID 684; purified FXIIa, fluorogenic substrate;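 also: 0% = enzyme without compound and 100% = no enzyme blank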
Numbers without * were called inactive; i = inactive; · = no result given; + = active, no number. Rule as the data show it, unless noted: active = inhibition above about 20% (passing the limit was not always enough); inactive = the rest.

SMILES | BAP1 block | E coli RNAP | C1s inh | FXIa mix inh | CatG inh | FXIIa mix inh
COc1ccc(C(=O)N2CC(C)OC(C)C2)cc1[N+](=O)[O-] (stereo not given) | i | · | · | · | · | ·
COc1ccc(OC)c(-c2cc(C(=O)Nc3c(C)nn(Cc4ccccc4)c3C)no2)c1 | · | 7 | -18 | 20* | 50* | 9
COc1ccc2c(c1)CCc1c(C(=O)NCCc3ccc(OC)c(OC)c3)noc1-2 | i | -5 | -15 | 4 | 52 | 0
COC(=O)NC1CSCC1OC(=O)c1ccc(Br)cc1 (stereo not given) | i | 2 | -120 | -27 | -19 | -7
CCOC(=O)c1sc(NC(=O)c2ccc(Br)cc2)nc1-c1ccccc1 | i | · | · | · | · | ·
Cc1ccc(-c2cc(C(=O)NCc3ccccn3)no2)cc1 | i | 16 | 65* | 4 | 8 | -4
CCn1c(SCC(=O)NC(=O)Nc2ccc3c(c2)OCCO3)nnc1-c1cccs1 | i | 22* | -9 | 4 | -7 | 3
CCn1c2ccccc2c2cc(C3C(C(=O)OCCOC)=C(C)NC4=C3C(=O)CCC4)ccc21 (stereo not given) | i | · | · | · | · | ·
CCCNC(=O)c1noc2c1CCc1ccccc1-2 | i | 7 | 8 | 10 | 61* | 1
C[n+]1cccc2cc(O)ccc21 | i | · | · | · | · | ·
Cc1nc(CNS(=O)(=O)c2cc(C)c(C)cc2C)cs1 | i | 14 | 57* | 8 | 7 | -6
Cc1ccsc1/C=c1\sc2ncnn2c1=O | i | 3 | 11 | 13 | 43* | 19
COc1ccc(Cc2nnc(NC(=O)Cc3cccs3)s2)cc1OC | + | · | · | · | · | ·
COc1ccc(-c2cc(C(=O)Nc3c(C)nn(Cc4ccccc4Cl)c3C)no2)cc1 | · | 1 | 10 | 24 | 52* | 14
O=C(O)c1ccc(Oc2ccc(NC(=O)C3CCCCC3)cc2)cc1C(=O)O | i | · | · | · | · | ·
CC(=O)C1=C(C)Nc2cc(C(F)(F)F)ccc2S1 | i | 62* | 1 | 14 | 10 | 3
CCOC(=O)c1c(C)[nH]c(C(=O)COC(=O)C2CC2C)c1C (stereo not given) | i | 8 | 13 | 27* | 17 | 6
COc1ccc2c(c1)CCc1c(C(=O)NCc3ccc(F)cc3)noc1-2 | i | -15 | 44* | 27 | 93* | 4
Cc1c(NC(=O)C2CCCN(S(=O)(=O)c3cnc[nH]3)C2)c(=O)n(-c2ccccc2)n1C (stereo not given) | i | 0 | -5 | 24* | -2 | 2
CCOC(=O)NC1(Nc2ccc(Cl)cn2)Oc2ccccc2O1 | i | 25* | 0 | 5 | -3 | 3
Cc1sc(NC(=O)c2ccco2)c(CN2CCN(c3ccccn3)CC2)c1C | i | 2 | 7 | 46* | 25 | 3
Cc1cc(C)cc(-n2c3nc4ccccc4nc3c3c(=O)n(Cc4ccco4)cnc32)c1 | · | 8 | -12 | 4 | 0 | 13
COC(=O)C1=C(C)N(Cc2ccccc2)C(=O)NC1c1cccc([N+](=O)[O-])c1 (stereo not given) | i | · | · | · | · | ·
Cc1ccc(Cl)cc1N1CCN(C(c2cccnc2)c2nnnn2C2CCCCC2)CC1 (stereo not given) | i | -8 | -4 | 4 | 1 | 6
O=C(NC1CCS(=O)(=O)C1)c1c(NC(=O)C2COc3ccccc3O2)sc2c1CCCC2 (stereo not given) | i | 32* | 23 | 9 | 5 | 12
SMILES | BAP1 block | E coli RNAP | C1s inh | FXIa mix inh | CatG inh | FXIIa mix inh
c1coc(C2Nc3cccc4cccc(c34)N2)c1 | · | 21* | 8 | 15 | 10 | 5
CCOC(=O)C1=C(C)N=c2s/c(=C\c3cccn3C)c(=O)n2C1c1cccc(OC)c1OC (stereo not given) | i | 10 | -13 | 3 | 10 | 2
CC(NC(=O)c1cc2ccccc2o1)C(=O)O (stereo not given) | i | 44* | -3 | 8 | -1 | -1
O=C(Nc1ccc(Cl)c(-c2nc3ccccc3s2)c1)c1ccc(F)cc1 | i | · | · | · | · | ·
Cc1nn(Cc2ccc(Cl)c(Cl)c2)c(C)c1NC(=O)c1cc(-c2ccc3c(c2)OCO3)on1 | i | 6 | -25 | 12 | 40* | 3
CCOc1ccc(C2C=C(c3ccc(C)cc3)Nc3ncnn32)cc1 (stereo not given) | i | -5 | -17 | 23* | -1 | -18
O=C(OCCN1C(=O)c2ccc([N+](=O)[O-])cc2C1=O)C1CCCCC1 | i | · | · | · | · | ·
CCOCCn1c(CN2CCCCC2)nc2c1c(=O)n(C)c(=O)n2C | i | 8 | -25 | 13 | -2 | -18
COC(=O)C1=C(C)Nc2ccc(C)cc2S1 | i | 8 | 12 | 9 | 11 | 10
CC(=O)Nc1nc(CC(=O)c2ccccc2)cs1 | i | 3 | -9 | 36* | 46 | -13
Cc1cccc(C)c1NC(=O)CN1C(=O)c2ccccc2C1=O | i | · | · | · | · | ·
CC1CCN(CCCNC(=O)C2CCN(S(=O)(=O)N3CCCCC3)CC2)CC1 | i | 7 | -4 | -3 | 4 | -2
COc1ccc(OC)c(-c2cc(C(=O)Nc3c(C)nn(Cc4ccc(Cl)cc4)c3C)no2)c1 | · | 6 | 11 | 6 | 10 | 8
O=C(CSc1nc2ccccc2o1)Nc1ccccc1N1CCCCCC1 | i | 4 | -5 | 38* | 46 | 2
CCCCN=C1NS(=O)(=O)c2ccccc21 | i | · | · | · | · | ·
COc1ccccc1C1NC(=O)NC(C)=C1C(C)=O (stereo not given) | i | 1 | 0 | 12 | 2 | 72*
O=C(NCc1cccs1)c1cc(-c2ccccc2)on1 | i | 13 | 10 | 2 | 12 | 18
CCN(CC)S(=O)(=O)c1ccc(C(=O)Nc2c3c(nn2-c2ccc(Cl)cc2)CSC3)cc1 | i | · | · | · | · | ·
CCOC(=O)c1[nH]c(C)c(C(=O)OCC)c1C | i | 9 | -84 | -5 | -11 | -17
O=C(NCCN1CCOCC1)c1ccc(-c2ccccc2)cc1 | i | 3 | -24 | -3 | 5 | -32
CCOC(=O)CC1CSc2nc3sc(C)c(C)c3c(=O)n21 (stereo not given) | i | · | · | · | · | ·
CCC(=O)Nc1ccc(C(=O)Nc2ccc3c(c2)OCO3)cc1 | i | -2 | 21* | 7 | 16 | 0
CCOc1ccc(-n2c3nc4ccccc4nc3c3c(=O)n(Cc4ccco4)cnc32)cc1 | i | 22* | 13 | 9 | 13 | 1
Cc1ccccc1CS(=O)(=O)CCC(=O)NCCCN1CCN(c2ccccc2F)CC1 | i | -1 | -14 | -3 | -3 | 28
COc1cccc2c1C(=O)c1c(O)c3c(c(O)c1C2=O)C[C@@](O)(C(=O)CO)C[C@@H]3O[C@H]1C[C@H](N)[C@H](O)[C@H](C)O1 | i | 32* | -9 | 3 | -5 | 6
COC(=O)C1=C(C(=O)OC)SC(=C2C(=S)C(C)(C)N(C(=O)c3ccccc3)c3cc(OC)ccc32)S1 | i | · | · | · | · | ·
CC(=O)NC(=O)NC1CSCC1OC(C)=O (stereo not given) | i | 11 | 58* | 8 | 14 | 0

Bioassay records as filed in PubChem.
